Test results taken from publication PMC4336329 (PLoS ONE, 2015).
Hit rate of the full screen: of about 310,000 compounds, about 14,000 (4.5%) showed an effect of 50% or more. The effect is printed as a negative number. Many of the other results were omitted from the sample, so strong results are more common in it than they were.

Target: human ether-à-go-go-related gene (hERG) potassium channel (human, UniProt Q12809)
Assay: primary screen, population patch clamp on CHO cells stably expressing hERG; higher = less effect of the substance
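Also: peak tail current of the secondary pulse compared with the same well before compound.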

Chain of human ether-à-go-go-related gene (hERG) potassium channel (Q12809 whole entry, looked up): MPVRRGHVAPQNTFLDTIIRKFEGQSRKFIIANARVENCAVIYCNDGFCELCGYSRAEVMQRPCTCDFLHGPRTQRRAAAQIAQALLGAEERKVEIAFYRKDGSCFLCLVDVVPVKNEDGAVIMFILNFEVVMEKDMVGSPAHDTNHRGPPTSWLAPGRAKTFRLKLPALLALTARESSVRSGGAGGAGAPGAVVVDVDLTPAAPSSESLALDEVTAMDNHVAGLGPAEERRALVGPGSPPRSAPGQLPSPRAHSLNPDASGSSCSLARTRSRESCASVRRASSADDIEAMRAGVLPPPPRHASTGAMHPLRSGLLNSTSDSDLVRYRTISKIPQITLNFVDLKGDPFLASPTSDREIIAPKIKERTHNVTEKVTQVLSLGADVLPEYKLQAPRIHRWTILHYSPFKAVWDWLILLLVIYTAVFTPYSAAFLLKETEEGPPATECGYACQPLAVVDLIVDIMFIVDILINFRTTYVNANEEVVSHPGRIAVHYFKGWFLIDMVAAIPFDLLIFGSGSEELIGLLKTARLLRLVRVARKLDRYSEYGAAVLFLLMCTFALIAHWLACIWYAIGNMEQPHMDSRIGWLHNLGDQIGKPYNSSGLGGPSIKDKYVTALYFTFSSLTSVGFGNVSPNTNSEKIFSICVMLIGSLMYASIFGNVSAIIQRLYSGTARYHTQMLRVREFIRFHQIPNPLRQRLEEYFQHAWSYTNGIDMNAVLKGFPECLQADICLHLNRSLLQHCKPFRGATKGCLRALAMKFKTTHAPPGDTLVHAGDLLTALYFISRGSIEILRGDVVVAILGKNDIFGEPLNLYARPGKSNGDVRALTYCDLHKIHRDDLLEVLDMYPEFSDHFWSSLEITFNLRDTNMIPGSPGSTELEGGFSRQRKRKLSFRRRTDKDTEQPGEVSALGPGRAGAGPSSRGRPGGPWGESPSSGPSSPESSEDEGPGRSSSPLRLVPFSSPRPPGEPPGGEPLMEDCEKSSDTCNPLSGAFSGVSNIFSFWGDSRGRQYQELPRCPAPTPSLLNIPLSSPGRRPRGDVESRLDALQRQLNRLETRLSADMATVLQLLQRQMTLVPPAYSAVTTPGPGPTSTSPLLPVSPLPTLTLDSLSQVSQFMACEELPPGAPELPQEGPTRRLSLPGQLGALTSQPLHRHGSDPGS

Row | SMILES | hERG current change (%, negative = inhibition) at 10uM [%]
1 | O=C1NC(=O)N(Cc2ccccc2)C1=O | 26.4
2 | CC(C)c1ccc(C(=O)NCCCN2CCOCC2)cc1 | -5.2
3 | CCn1c(SCc2nc(-c3ccccc3)no2)nnc1-c1ccco1 | -36.3
4 | CCC(C)(C)NC(=O)C(c1ccc(OC)cc1)N(C(=O)CCC(=O)Nc1cc(C)on1)c1ccc2c(c1)OCCO2 (stereo not drawn) | 11.1
5 | COc1cccc(C(=O)NNC(=O)C2CCCO2)c1 (stereo not drawn) | 15.3
6 | O=C(O)CC1S/C(=N\N=C2\C(=O)Nc3ccccc32)N(c2ccc(O)cc2)C1=O (stereo not drawn) | -53.7
7 | Cc1csc(SCC(=O)NCc2cccc(Cl)c2)n1 | -7.05
8 | C=CCn1c(O)c(C(C)=NCCc2c[nH]c3ccccc23)c(=O)[nH]c1=O | -31.9
9 | CC1CCN(S(=O)(=O)c2ccc3c(c2)c(=O)c(C(=O)N2CCOCC2)cn3C)CC1 | 13.5
10 | COCCOc1ccc(C(F)(F)F)cc1NC(=O)c1ccccc1 | -10.9
11 | Cc1ccc(CN2CCN(Cc3cc4ccccc4o3)CC2CCO)cc1 (stereo not drawn) | -43.1
12 | COc1ccc(SC[C@H](Cc2ccccc2)N2CCN(C)CCC2=O)cc1 | -52.2
13 | O=C(c1cc([N+](=O)[O-])cc([N+](=O)[O-])c1)N1CCCc2ccccc21 | -16.3
14 | O=C(Nc1ccccc1N1CCN(c2ccccc2)CC1)c1ccccc1F | 8.96
15 | O=C(CCc1nc2ccccc2c(=O)[nH]1)Nc1cc(C(F)(F)F)ccc1N1CCOCC1 | -35.3
16 | Cc1cc(C(=O)Nc2ncn(Cc3ccc(F)cc3)n2)ccc1[N+](=O)[O-] | -51.7
17 | CCCc1nc2ccc(NC(=O)c3cccs3)cc2c(=O)n1Cc1ccccc1Cl | 1.8
18 | Cc1ccc(C(=O)N2CCCC(Nc3ccc(C)c(C)c3)C2)c(=O)[nH]1 (stereo not drawn) | -50.3
19 | COc1ccccc1C(=O)COC(=O)CNC(=O)c1ccc(Br)o1 | -50.7
20 | Cc1cc(C)cc(N(CCC#N)C(=O)COC(=O)CN2C(=O)NC(C)(C)C2=O)c1 | 19.6
21 | COc1ccc(S(=O)(=O)N2CCC(C(=O)NCCC3=CCCCC3)CC2)cc1OC | -23.5
22 | CCCCNC(=O)NS(=O)(=O)c1ccc(NC(=O)CCC(=O)c2cccs2)cc1 | 23.1
23 | OC(CNCc1ccco1)Cn1c2ccc(Br)cc2c2cc(Br)ccc21 (stereo not drawn) | -0.0278

Row | SMILES | hERG current change (%, negative = inhibition) at 10uM [%]
24 | COc1ccccc1C(=O)Nc1ccccc1SC | -20.3
25 | O=C(Nc1ccc(Br)cc1)C1CCCC1 | 9.31
26 | CC(NC(=O)CN1CCc2ccccc21)c1ccccc1 (stereo not drawn) | 8.5
27 | COc1cccc(CC2(CO)CCCN(Cc3cn[nH]c3-c3ccccc3)C2)c1 (stereo not drawn) | -49.9
28 | COCCNC(=O)COc1ccc(N(C)S(=O)(=O)c2ccc3ccccc3c2)cc1 | -62
29 | COC(=O)C1=NN(C(=O)c2ccc(C)cc2)C(O)(c2ccc(Cl)cc2)C1 (stereo not drawn) | -31.2
30 | O=C1C2ON(c3ccccc3)C(c3cccnc3)C2C(=O)N1c1ccccc1 (stereo not drawn) | 18.1
31 | CCOC(=O)C1CCCN(Cc2nc3ccc([N+](=O)[O-])cc3c(=O)n2-c2ccc(OC)cc2OC)C1 (stereo not drawn) | -28.9
32 | O=C(NCc1ccccn1)C1CCN(Cc2cccc(OCc3ccccc3)c2)CC1.O=C(O)C(=O)O | -35.7
33 | NS(=O)(=O)c1ccc(CCNC(=O)COC(=O)CCSc2ccc(Cl)cc2)cc1 | -18.5
34 | CCCN1CCC(=O)N([C@H](CSc2ccc(OC)cc2)c2ccccc2)CC1 | -76.5
35 | COC(=O)c1nnn(-c2nonc2N)c1CN1CCc2ccccc21 | 4.57
36 | O=C(N/C(=C/c1ccc(F)cc1)C(=O)N1CCCC1)c1ccccc1 | 19.5
37 | CCN(CC)C(=O)c1cc2cc([N+](=O)[O-])ccc2s1 | -55.5
38 | Cc1cccc(-n2nnc3c(=O)n(Cc4ccccn4)cnc32)c1 | -7.65
39 | C=CCn1c(SCCCc2ccccc2)nc2c1c(=O)[nH]c(=O)n2C | -26.1
40 | COc1cccc(CNC(=O)CCC2CCCN(c3cc(C)nc(N4CCCC4)n3)C2)c1 (stereo not drawn) | -75
41 | COc1ccc(C)cc1S(=O)(=O)N(CC(=O)N1CCCC1)c1ccc(C)cc1 | -53
42 | N#C/C(=C\c1c(F)cccc1Cl)S(=O)(=O)c1ccccn1 | 3.15
43 | C=C(C)CNC(=S)N/N=C(\C)c1ccc(-n2ccnc2)cc1 | -37.7
44 | Cc1noc(C)c1COC(=O)[C@@H](NC(=O)c1ccccc1)C(C)C | 11.5
45 | CC1CC(C)CN(CCCNC(=O)CN2C(=O)CSc3ccc(S(=O)(=O)N4CCOCC4)cc32)C1 (stereo not drawn) | 15.8
46 | O=C(CN1C(=O)COc2ccccc21)NCCCN1CCN(Cc2ccccc2)CC1 | -11.7

Row | SMILES | hERG current change (%, negative = inhibition) at 10uM [%]
47 | Cc1cccc(NC(=O)CSc2nnc(-c3ccco3)o2)c1C | -4.42
48 | Cl.c1ccc2c(c1)oc1c(N3CCOCC3)ncnc12 | 9.53
49 | CC(=O)c1cccc(S(=O)(=O)NCC(c2ccco2)N2CCCCC2)c1 (stereo not drawn) | -24.1
50 | CC(C)NC(=S)N/N=C1\CCCCc2ccccc21 | -21.1
51 | Cl.Nc1nc(N2CCN(C(=O)c3ccco3)CC2)nc2ccccc12 | -49.4
52 | COc1ccc(S(=O)(=O)Nc2ccccc2-c2nnn(CC(=O)Nc3ccccc3OC)n2)cc1 | 5.49
53 | CCCn1nnc(NC(=O)c2ccc(-c3cc(Cl)ccc3Cl)o2)n1 | 6.96
54 | OC(CNCc1ccccc1Cl)COc1ccc(F)cc1 (stereo not drawn) | -21.3
55 | CCOc1ccc(NC(=O)CN(C)C(=O)Cn2cnc3c2c(=O)n(C)c(=O)n3C)cc1OCC | 5.62
56 | C#CCNC(=O)C1=C[C@@H](c2ccc(C(F)(F)F)cc2)C[C@@H](OCCCCO)O1 | -53.8
57 | CN(Cc1ccccc1)C1=CC(=[N+]2CCCCC2)CC(C)(C)C1.[I-] | -54.3
58 | O=C(/C=C/c1cccc([N+](=O)[O-])c1)N1CCN(S(=O)(=O)c2cccs2)CC1 | -62.2
59 | O=C(Nc1ccccn1)c1cccc(S(=O)(=O)N2CCCC2)c1 | 9.44
60 | CSc1nsc(SC)c1NC(=O)N1CCCCC1 | 2.74
61 | CC1(C)CC(=O)C(C=Nc2ccc(Cl)cn2)=C(O)C1 | 11.6
62 | Clc1cccc(CN2CCc3c([nH]c4ccccc34)C2)c1 | -31.9
63 | Cl.O=C(CCN1CCC(c2ccccc2)C1)c1ccc2c(c1)OCCO2 (stereo not drawn) | -56
64 | CC1(C)Cc2ccccc2-c2nnc(SCC(=O)Nc3nc4ccccc4s3)n21 | -74.4
65 | Cc1ccc(-c2cc(-c3ccccc3)cc(-c3ccccc3)[n+]2-c2ccc(C(=O)O)cc2)cc1.[O-][Cl+3]([O-])([O-])[O-] | 4.17
66 | C=CCOc1ccc(CN(C)CC(O)COc2cccc3ccccc23)cc1 (stereo not drawn) | -23.2
67 | CCOC(=O)c1ccc(NC(=S)N2CCC(O)CC2)cc1 | 18
68 | CC(C)C(=O)Nc1ccc(N2CCN(C)CC2)c(F)c1 | 14.2
69 | CCOC(=O)CCCCCNC(=O)c1c(O)[nH]c(=O)[nH]c1=O | 17.7

Row | SMILES | hERG current change (%, negative = inhibition) at 10uM [%]
70 | CCOc1ccc(C2C=C(c3ccccc3)Nc3ncnn32)cc1 (stereo not drawn) | -47.2
71 | CCN1CCN(C(C)CCc2ccccc2)CC1 (stereo not drawn) | -17.7
72 | OCC1(CCc2ccccc2)CCCN(CCCC(F)(F)F)C1 (stereo not drawn) | -51.7
73 | O=C(Cn1c(C(=O)N2CCN(C3CCCC3)CC2)cc2sccc21)c1ccccc1 | -76.1
74 | CCOC(=O)Cn1cnc2c(C#N)c3n(c2c1=O)CCCCC3 | -9.52
75 | O=[N+]([O-])c1cc(C(F)(F)F)cc([N+](=O)[O-])c1NCCCNc1ccc([N+](=O)[O-])c2cccnc12 | 14.4
76 | Cc1[nH]c2ccc(Br)cc2c(=O)c1CN1CCCCCC1 | -64.3
77 | O=C(c1ccc(Sc2ccc(F)cc2)c([N+](=O)[O-])c1)N1CCOCC1 | -18.5
78 | CS(=O)(=O)Nc1ccc(C(=O)Nc2ccc(S(=O)(=O)N3CCCCC3)cc2)cc1 | -13.8
79 | CCOc1ccccc1CN1CCN(C2CCOCC2)CC1CCO (stereo not drawn) | 9.47
80 | O=C(CNc1cccc(S(=O)(=O)N2CCCC2)c1)Nc1ccc(C(F)(F)F)cc1 | 15.1
81 | O=C(c1ccc(F)cc1)N1CCC(n2nnc3ccccc32)CC1 | -33.3
82 | CC1=Nn2c(nnc2-c2ccco2)SC1 | -3.87
83 | CN(c1ccc(OCC(=O)OCC(=O)Nc2ccccc2)cc1)S(=O)(=O)c1ccc(F)cc1 | -11.9
84 | O=C(Nc1ccccc1)N1C2CCC1CC(O)(c1cccnc1)C2 (stereo not drawn) | 8.01
85 | O=C(C[n+]1cc(-c2ccc(Cl)cc2)n2c1CCC2)Nc1nc(-c2ccc(F)cc2)cs1.[Cl-] | -48.4
86 | CCN(CC(=O)NCc1ccc(Cl)cc1)C(=O)NCc1ccc(Cl)cc1 | -48.4
87 | O=C(NCCCN1CCOCC1)c1sc2cc(Cl)ccc2c1Cl | -69.6
88 | O=C(Nc1cc(Cl)cc(Cl)c1)C1CCC(=O)N1Cc1ccccc1Cl (stereo not drawn) | 8.65
89 | Cc1c(C(=O)N2CCN(c3ccccc3)CC2)oc2c(Cl)cccc12 | 4.82
90 | COc1ccc(CNc2cc(C)nc3ccc(OC)cc23)cc1 | -72.8
